# From PubChem BioAssay (NCATS)
# Values without a mark were called inactive. Unless noted, the call rests on the fitted dose curve; in most records, active means well fitted curve in the direction sought with a large enough effect; inconclusive means small, poorly fitted or top-dose-only effect, or another doubt; inactive means no such curve, though single readings can be large; an effect the other way counts as inactive or inconclusive. Results filed as inconclusive are left out.
# Biological target: Luciferin 4-monooxygenase (Photinus pyralis) (UniProt P08659)
# Assay: Primary firefly luciferase (FLuc) qHTS assay for identification of artifact compounds. (AID 1845220);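 further: plate controls were DMSO vehicle for no effect and no enzyme for full effect; nearly all actives have a fitted effect of over 60% in size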
# Conditions: purified firefly luciferase, luminescence, 5 min; series mostly up to 54.1 µM; activity change, negative = inhibition: at the top concentration
# How it was run: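 Reaction readout was CCD-imaged luminescence, taken 5 min after adding 10 nM purified firefly enzyme to compound-treated wells holding 10 uM luciferin and ATP in pH 7.6 buffer.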
row,SMILES,"activity change, negative = inhibition [%]"
1,O=C(O)Cc1cc(I)c(Oc2ccc(O)c(I)c2)c(I)c1,-8.6
2,C=C1[C@H](CO)[C@@H](O)C[C@@H]1n1cnc2c(=O)[nH]c(N)nc21,0.719
3,N[C@@H](Cc1cc(I)c(Oc2ccc(O)c(I)c2)c(I)c1)C(=O)O,-0.884
4,C[C@]12CC[C@@H]3c4ccc(OC(=O)c5ccccc5)cc4CC[C@H]3[C@@H]1CC[C@@H]2O,-8.72
5,CCN(CC)CCOCCOC(=O)C(CC)(CC)c1ccccc1,-5.12
6,CC1CC(OC(=O)C(O)c2ccccc2)CC(C)(C)C1 (configuration not stated),-6.25

# System: not listed separately
# Assay: Primary fluorescence-based thiol-reactive (MSTI) qHTS assay for identification of artifact compounds. (AID 1845221);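 further: thiol-reactive compounds lower the probe fluorescence signal; nearly all actives have a fitted effect of over 65% in size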
# Conditions: MSTI thiol-reactivity probe, 1 h; series mostly up to 53.8 µM; activity change, negative = thiol reactive: at the top concentration
# How it was run: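 qHTS titration of compound; 4 uM MSTI, PBS pH 7.4, 2% DMSO; 1 h RT, dark; fluorescence 525/598 nm; normalized to Acetyl-MSTI and MSTI; 4-parameter Hill fit.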
row,SMILES,"activity change, negative = thiol reactive [%]"
1,O=C(O)Cc1cc(I)c(Oc2ccc(O)c(I)c2)c(I)c1,101
2,C=C1[C@H](CO)[C@@H](O)C[C@@H]1n1cnc2c(=O)[nH]c(N)nc21,-8.8
3,N[C@@H](Cc1cc(I)c(Oc2ccc(O)c(I)c2)c(I)c1)C(=O)O,98.9
4,CCN(CC)CCOCCOC(=O)C(CC)(CC)c1ccccc1,2.83

# System: Nanoluciferase (engineered Oplophorus gracilirostris luciferase)
# Assay: Primary Nanoluciferase (NLuc) qHTS assay for identification of artifact compounds. (AID 1845222);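 further: NLuc secreted into diluted conditioned medium of S16 cells; 0% = DMSO and -100% = no enzyme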
# Conditions: NLuc-conditioned medium, Nano-Glo luminescence, 5 min; series mostly up to 54.1 µM; activity, negative = inhibition: at the top concentration
# How it was run: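 Concentration-response data were obtained by luminescence after 5 min with Nano-Glo substrate at 1:100. The enzyme was diluted S16 NLuc-expressing cell medium, preincubated with compound for 15 min at RT. Curves were fitted with a 4-parameter Hill model.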
row,SMILES,"activity, negative = inhibition [%]"
1,C=C1[C@H](CO)[C@@H](O)C[C@@H]1n1cnc2c(=O)[nH]c(N)nc21,-3.98
2,N[C@@H](Cc1cc(I)c(Oc2ccc(O)c(I)c2)c(I)c1)C(=O)O,-10.9
3,C[C@]12CC[C@@H]3c4ccc(OC(=O)c5ccccc5)cc4CC[C@H]3[C@@H]1CC[C@@H]2O,0.436
4,CCN(CC)CCOCCOC(=O)C(CC)(CC)c1ccccc1,3.63
5,CC1CC(OC(=O)C(O)c2ccccc2)CC(C)(C)C1 (configuration not stated),-8.61

# System: not listed separately
# Assay: Primary redox qHTS assay for identification of artifact compounds. (AID 1845223);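 further: 0% = DMSO and 100% = reference compound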
# Conditions: Amplex Red/HRP redox cycling with DTT, fluorescence; series mostly up to 53.8 µM; redox activity (% of DA3003): at the top concentration
# How it was run: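 Redox-cycling detection via DTT (250 uM final) oxidation coupled to Amplex Red (25 uM)/HRP (250 mU/mL) in HBSS. 15 min preincubation plus 30 min after DTT, room temperature. Ex/Em 525/598 nm; 4-parameter Hill fit against DMSO and 10 uM DA3003.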
row,SMILES,redox activity (% of DA3003) [%]
1,C=C1[C@H](CO)[C@@H](O)C[C@@H]1n1cnc2c(=O)[nH]c(N)nc21,-5.57
2,N[C@@H](Cc1cc(I)c(Oc2ccc(O)c(I)c2)c(I)c1)C(=O)O,-5.7
3,C[C@]12CC[C@@H]3c4ccc(OC(=O)c5ccccc5)cc4CC[C@H]3[C@@H]1CC[C@@H]2O,-6.37
4,CCN(CC)CCOCCOC(=O)C(CC)(CC)c1ccccc1,2.64
5,CC1CC(OC(=O)C(O)c2ccccc2)CC(C)(C)C1 (configuration not stated),-4.65

# System: not listed separately
# Assay: qHTS drug screen for cell cycle checkpoint inhibitors in PARPi-resistant BRCA-mutant ovarian cancer cell lines. (AID 1963452; calls by dose curve)
# Conditions: PEO1/OlaR viability, CellTiter-Glo luminescence, 96 h; stronger effect = lower value
# How it was run: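 PEO1, PEO4 and PEO1/OlaR ovarian cancer cells, 600 per well, exposed 96 h at 37C to a dilution series. Viability read by CellTiter-Glo luminescence, normalized to DMSO and empty wells; activity summarized as Z-AUC.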
row,SMILES,Z-AUC
1,C=CC[C@@H]1/C=C(\C)C[C@H](C)C[C@H](OC)[C@H]2O[C@@](O)(C(=O)C(=O)N3CCCC[C@H]3C(=O)O[C@H](/C(C)=C/[C@@H]3CC[C@@H](O)[C@H](OC)C3)[C@H](C)[C@@H](O)CC1=O)[C@H](C)C[C@@H]2OC,1.09
2,CN[C@@H]1[C@@H](O)[C@@H](O[C@@H]2[C@@H](O)[C@H](O[C@H]3O[C@H](CN)[C@@H](O)[C@H](O)[C@H]3O)[C@@H](N)C[C@H]2NC(=O)C(O)CN)OC[C@]1(C)O (some centres not stated),-1.59
3,C=C1[C@H](CO)[C@@H](O)C[C@@H]1n1cnc2c(=O)[nH]c(N)nc21,1.7
4,CC[C@H]1OC(=O)[C@H](C)[C@@H](O[C@H]2C[C@@](C)(OC)[C@@H](O)[C@H](C)O2)[C@H](C)[C@@H](O[C@@H]2O[C@H](C)C[C@H](N(C)C)[C@H]2O)[C@](C)(O)C[C@@H](C)CN(C)[C@H](C)[C@@H](O)[C@]1(C)O,1.04
5,C=CC[N+]1([C@H]2C[C@H]3[C@@H]4CC[C@H]5C[C@H](O)[C@@H](N6CCOCC6)C[C@]5(C)[C@H]4CC[C@]3(C)[C@H]2OC(C)=O)CCCC1,1.19
6,CCC[C@@H]1C[C@@H](C(=O)N[C@@H]([C@H]2O[C@H](SC)[C@H](O)[C@@H](O)[C@H]2O)[C@H](C)Cl)N(C)C1,1.72
7,COc1ccc([C@@H]2CC(=O)c3c(O)cc(O[C@@H]4O[C@H](CO[C@@H]5O[C@@H](C)[C@H](O)[C@@H](O)[C@H]5O)[C@@H](O)[C@H](O)[C@H]4O)cc3O2)cc1O,-0.188
